# Source: PubChem BioAssay (NMMLSC)
# Only some compounds are listed: those with a hit (about 1.2% of all), similar ones and a draw of the others.
# GSH bead fluor: GSH bead compound fluorescence profile. GSH beads flow cytometry, compound fluorescence 488/530 nm; stronger effect = higher value. fluorescence (KMESF) at 10 µM. hit rate 0.25% among 190,000. AID 1776; in the data active means fluorescence above about 89;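 further: glutathione beads carrying GST-tagged Bcl family fusion proteins plus one bare bead set; values are compound well signal with DMSO vehicle wells as background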
# RGS8-Gao: modulates binding of RGS8 to human Galphao; P09471; multiplexed bead flow cytometry; actives lie on both sides; response (percent of control binding), % at 10 µM; hit rate 0.34% among 220,000; AID 1423; in the data active means response below about 60% or above about 140%; inactive means in between;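 further: Galphao activated as the GDP aluminium fluoride complex binding bead-coupled RGS8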
# Target sequence (P09471 whole entry, looked up): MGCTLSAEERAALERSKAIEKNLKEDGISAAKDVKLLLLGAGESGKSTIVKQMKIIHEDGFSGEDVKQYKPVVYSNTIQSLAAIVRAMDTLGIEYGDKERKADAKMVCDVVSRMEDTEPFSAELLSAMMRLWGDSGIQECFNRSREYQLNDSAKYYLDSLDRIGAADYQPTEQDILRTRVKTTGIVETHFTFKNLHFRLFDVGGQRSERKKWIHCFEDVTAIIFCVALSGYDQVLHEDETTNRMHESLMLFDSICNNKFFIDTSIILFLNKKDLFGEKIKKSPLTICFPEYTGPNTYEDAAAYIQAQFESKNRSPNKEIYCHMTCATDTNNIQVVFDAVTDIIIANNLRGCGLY
# RGS16-Gao: modulates binding between human RGS16 and Galphao; binding response (% of control), % at 10 µM; bead-based flow cytometry RGS16-Galphao binding, fluorescence; actives lie on both sides; hit rate 0.38% among 220,000; call rule not given here;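 further: Galphao activated by GDP with aluminum fluoride before binding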
# Avidin fluor: compound fluoresces at 488/530 nm on avidin beads; compound fluorescence 488/530 nm, flow cytometry; stronger effect = higher value; fluorescence (KMESF) at 10 µM; hit rate 0.38% among 220,000; AID 1775; in the data active means fluorescence above about 47
# RGS4-Gao reg: modulates binding of RGS4 to human Galphao. P09471. Multiplexed bead flow cytometry; actives lie on both sides. binding response (% of control), % at 10 µM. hit rate 0.33% among 220,000; in the data active means binding response below about 49% or above about 150%; inactive means in between;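 further: fluorescent Galphao activated with aluminum fluoride binding bead-coupled RGS4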
# RGS7-Gao reg: regulators of human RGS7-Galphao interaction. P09471. Multiplexed bead flow cytometry, RGS7-Galphao binding; actives lie on both sides. binding response (% of control), % at 10 µM. hit rate 0.35% among 220,000. AID 1439; in the data active means binding response below about 49% or above about 150%; inconclusive means no clear call, values can overlap the other calls; inactive means in between;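 further: fluorescent Galphao held in activated GDP-AlF4 state binding bead-coupled RGS7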
# * marks the source's active call; other numbers are inactive results; u = inconclusive; x = no result given; ! = not confirmed by another sample; [ ] = remark or other dose.
SMILES,GSH bead fluor,RGS8-Gao,RGS16-Gao,Avidin fluor,RGS4-Gao reg,RGS7-Gao reg
CN1CCN(CCC(=O)Nc2ccc(Br)cc2)CC1,16,100,102,11,100,99
COc1ccc(/C(N)=N/OC(=O)c2ccc3c(c2)OCO3)cc1,10,103,105,48*,111,133
CC(C)N=C(Nc1ccc(Cl)cc1)c1cccnc1,14,102,105,10,103,95
O=C(NCCSc1ccccc1)c1ccc(Br)cc1,18,102,102,16,101,97
c1ccc(Cn2c(CSc3nnnn3-c3ccccc3)nc3ccccc32)cc1,237*,97,26,3,84,97
N#C/C(=C\c1c(Cl)cccc1Cl)c1nc2ccccc2[nH]1,x,102,105,9,101,u
CC(C)(C)NC(=O)NC(=O)COC(=O)c1ccco1,261*,103,102,8,102,106
Cc1cc(N2CCOCC2)nc(NCc2ccccc2)n1,259*,132,231,5,122,120
CCOC(=O)/C(C#N)=N/Nc1ccccc1C#N,x,98,105,47*,114,u
CCOC(=O)CSC1=C(C#N)C(c2ccccc2OC)CC(=O)N1 (stereo not given),13,103,102,17,99,100
O=C(Nc1ccc(OC(F)F)c(Cl)c1)C(c1ccccc1)c1ccccc1,16,103,106,15,97,99
CCOC(=O)CCn1nc(-c2ccc(Cl)cc2)cc1N,36,97,99,48*,100,107
Cc1cccc(OCc2nnc(SCC(=O)NCCc3ccccc3)o2)c1,243*,100,102,10,99,104
COC(=O)[C@@H]1C[C@@H]2CC[C@@H](O)C[C@@H]2N1Cc1ccc(OC)cc1,x,105,108,10,114,u
C=CCOc1cccc(/C=N/NC(=O)CN(c2cc(Cl)ccc2OC)S(=O)(=O)c2ccc(C)c([N+](=O)[O-])c2)c1,196*,98,122,34,117,121
CC1CN(C(=O)C2CCCN2S(=O)(=O)c2ccc(Cl)cc2)CC(C)O1 (stereo not given),27,100,100,14,99,100
COC(=O)C1=C(N)c2ccccc2C1(C#N)c1ccccc1 (stereo not given),11,94,96,10,96,91
O=C(Nc1ccc(S(=O)(=O)N2CCOCC2)cc1)c1ccc(Cl)cc1,x,98,99,20,98,u
COc1ccc(NS(=O)(=O)c2ccc3c(c2)NC(=O)CO3)cc1,13,103,102,10,104,104
N#CC(=C1N=c2ccccc2=N1)c1c(O)[nH]c2ccccc12,11,98,91,9,90,100
O=c1cc(CN2CCN(c3ccccc3O)CC2)nc2sccn12,255*,97,94,7,92,91
Cc1c(N=Cc2ccc[nH]2)c(=O)n(-c2ccccc2)n1C,20,95,93,56*,99,106
Cc1c(/C=N\NC(=O)c2csc3ccccc23)cnn1C,23,102,106,54*,110,127
CCC(=O)N1CCc2cc(Br)cc(S(=O)(=O)CCC(=O)NCc3ccco3)c21,20,100,100,51*,98,101
COC(=O)C(Cc1cnc(Cl)s1)(C(=O)OC)c1ccc([N+](=O)[O-])cc1[N+](=O)[O-],272*,104,117,7,99,102
SMILES,GSH bead fluor,RGS8-Gao,RGS16-Gao,Avidin fluor,RGS4-Gao reg,RGS7-Gao reg
O=C(CSc1nnc(-c2ccco2)o1)NC(=O)C1COc2ccccc2O1 (stereo not given),245*,71,6,3,70,77
CCc1cccc(C)c1NC(=O)C1CCCO1 (stereo not given),251*,105,65,5,114,112
CCOC(=O)CSc1nc2c(c(=O)n(C)c(=O)n2C)n1CCCc1ccccc1,269*,107,108,7,105,109
COC(=O)COc1ccc(S(=O)(=O)Nc2ccccc2C(=O)OC)cc1,39,104,108,63*,111,146
CCN(CC)S(=O)(=O)c1csc(C(=O)OCC(=O)c2ccccc2)c1,104*,95,86,4,83,88
O=[N+]([O-])c1cc2c(cc1/C=N/n1c(-c3ccccc3)n[nH]c1=S)OCO2,47,97,102,8,102,106
COC(=O)C1=C(C)NC(=O)C1(NC(=O)CN1CCCC1=O)C(F)(F)F (stereo not given),22,101,103,55*,104,110
N#Cc1c(N)oc(-c2ccccc2)c1-c1ccccc1,268*,101,99,10,100,98
Nc1n[nH]c(-c2ccc([N+](=O)[O-])cc2[N+](=O)[O-])n1,24,106,102,15,102,104
COc1cc2[nH]c(=O)n(CCCCCC(=O)NCCc3c[nH]c4ccccc34)c(=O)c2cc1OC,9,100,100,49*,105,110
CCN1CN=C(NS(=O)(=O)c2ccc(C)cc2)NC1,44,101,103,7,99,104
CC(C(=O)N1c2ccc(F)cc2CCC1C)N1C(=O)c2ccccc2C1=O (stereo not given),17,97,97,48*,95,97
CCOc1ccc2nc(NC(=O)c3ccoc3C)sc2c1,35,102,103,56*,104,116
CCSc1ncnc2sc(C)c(C)c12,6,99,77,4,102,101
O=C(Nc1cccnc1)c1c(O)c2cccc3c2n(c1=O)CC3,231*,120,125,9,171*[activator],134
CC(Oc1ccc(Cl)cc1Cl)c1nc(-c2ccc(NC(=O)c3ccncc3)cc2)no1 (stereo not given),97*,94,101,4,102,96
Cc1ccc(C)c(/C(O)=C2\C(=O)C(=O)N(Cc3cccnc3)C2c2cccnc2)c1 (stereo not given),18,97,97,49*,95,105
CCOC(=O)CCC(=O)NCc1ccc2c(c1)cc(C)n2C,15,104,178,53*,127,125
C[C@]12CC[C@@H]3c4ccc(O)cc4C(=O)C[C@H]3[C@@H]1CC[C@@H]2O,64,94,91,7,93,90
Cc1cc(C)n(C(=O)c2c([N+](=O)[O-])c(C)nn2C)n1,150*,99,98,6,93,96
CCNC(=O)CC1C(=O)N(c2ccc(C)cc2)C(=O)N1CCc1sccc1C (stereo not given),18,102,110,11,101,99
COc1ccc(NC(=O)c2cc3c(-c4ccc(OC)c(OC)c4)nn(C)c3s2)cc1OC,30,102,98,12,101,104
O=C(NCCSc1ccccc1)c1cncc(Br)c1,18,101,106,91*,106,123
COc1ccc(CCNC(=O)CN(c2ccccc2OC)S(C)(=O)=O)cc1OC,263*,104,107,8,105,103
Cc1ccc(-c2ccc(CCC(=O)O)n2Cc2ccco2)cc1,13,98,96,49*,95,100
